Experimental data as given in PubChem BioAssay (NCI).
Compounds without any hit were thinned out: in the full panel of roughly 79,000, 15% have a hit. Active and inactive are the calls of the source. No stated cut-off is given here; in the data, active means growth inhibition above about 70%; inactive means the rest.

Columns and labels:
[1] = NCI Yeast Anticancer Drug Screen. Data for the rad50 strain (AID 155);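 further: 0% = growth of vehicle-only cultures of the same strain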; details: S. cerevisiae rad50 strain growth inhibition, active compounds read high
Method in brief: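 Growth of the mutant yeast was measured after compound exposure and referenced to vehicle-treated cultures.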

[2] = NCI Yeast Anticancer Drug Screen. Data for the mec2-1 strain (AID 157); details: S. cerevisiae mec2-1 strain, active compounds read high
Method in brief: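 Readout is yeast growth inhibition, normalised to vehicle-treated controls, in the mec2-1 strain exposed to compound.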

[3] = NCI Yeast Anticancer Drug Screen. Data for the sgs1 mgt1 strain (AID 161);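 further: 0% = growth of cultures given vehicle only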; details: S. cerevisiae sgs1 mgt1 strain, active compounds read high
Method in brief: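 Yeast cells carrying a defined DNA-repair defect were exposed to test compounds. Growth inhibition was measured relative to vehicle-treated controls.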

[4] = NCI Yeast Anticancer Drug Screen. Data for the cln2 rad14 strain (AID 165);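 further: 0% = growth equal to vehicle treated cultures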; details: S. cerevisiae cln2 rad14 strain, active compounds read high
Method in brief: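 Relative to vehicle controls, growth inhibition of compound-treated cln2 rad14 yeast was recorded.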

[5] = NCI Yeast Anticancer Drug Screen. Data for the bub3 strain (AID 167); details: S. cerevisiae bub3 mutant strain, active compounds read high
Method in brief: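 Whole-cell yeast assay. The mutant strain was incubated with compounds, and growth inhibition was determined by comparison with vehicle-treated cells.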

[6] = NCI Yeast Anticancer Drug Screen. Data for the mlh1 rad18 strain (AID 175); details: S. cerevisiae mlh1 rad18 strain growth inhibition, active compounds read high
Method in brief: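 Test agents were incubated with a yeast strain of defined genotype (DNA damage repair defect). Inhibition of growth was derived by comparison with vehicle-exposed cultures.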

[7] = at 5.0 µM (retest, dose inferred, filed as 0.5)
[8] = at 50.0 µM (retest, dose inferred, filed as 5.0)

Measured: growth inhibition

CCCc1nc2c(nc1C)C(=O)C=CC2=O
inactive: [1]; [7] -101% | [2]; [7] -37% | [3]; [7] -46% | [4]; [7] -44% | [5]; [7] -53% | [6]; [7] -80%
active: [1]; [8] 96% | [1]; at 50.0 µM 96.5% | [2]; [8] 99% | [2]; at 50.0 µM 97.5% | [3]; [8] 95% | [3]; at 50.0 µM 81.6% | [4]; [8] 97% | [4]; at 50.0 µM 86.5% | [5]; [8] 96% | [5]; at 50.0 µM 97.1% | [6]; [8] 96% | [6]; at 50.0 µM 98.3%

CC1(c2ccc(O)cc2)CC(C)(c2ccc(O)cc2)C1 (stereo not given)
active: [1]; [7] 81% | [1]; [8] 93% | [1]; at 50.0 µM 94.8% | [2]; [8] 82% | [2]; at 50.0 µM 93.2% | [3]; [8] 91% | [3]; at 50.0 µM 91.9% | [4]; [8] 87% | [4]; at 50.0 µM 94.2% | [5]; [7] 87% | [5]; [8] 91% | [5]; at 50.0 µM 95.2% | [6]; [7] 86% | [6]; [8] 89% | [6]; at 50.0 µM 92.8%
inactive: [2]; [7] 32% | [3]; [7] 67% | [4]; [7] 41%

CCOC(=O)C1=C(C)Oc2cc3c(cc2C1c1cc(OC)c(OC)c(OC)c1)OCO3 (stereo not given)
active: [4]; [8] 89% | [5]; [8] 94% | [6]; [8] 83%
inactive: [1]; [7] 8% | [1]; [8] 40% | [1]; at 50.0 µM 54.6% | [2]; [7] 11% | [2]; [8] 64% | [2]; at 50.0 µM 28.9% | [3]; [7] -1% | [3]; [8] 37% | [3]; at 50.0 µM 47.3% | [4]; [7] 11% | [4]; at 50.0 µM 19.1% | [5]; [7] 36% | [5]; at 50.0 µM 55.6% | [6]; [7] 12% | [6]; at 50.0 µM 45.8%

CC(c1ccccc1)C(C(=O)O)(c1ccccc1)c1ccccc1 (stereo not given)
active: [1]; [7] 80% | [1]; at 50.0 µM 99.4% | [2]; [7] 76% | [2]; at 50.0 µM 99.3% | [3]; at 50.0 µM 99.7% | [4]; [7] 81% | [4]; at 50.0 µM 99.3% | [5]; [7] 76% | [5]; at 50.0 µM 99.5% | [6]; [7] 84% | [6]; at 50.0 µM 99.3%
inactive: [1]; [8] 4% | [2]; [8] 7% | [3]; [7] 61% | [3]; [8] 26% | [4]; [8] 12% | [5]; [8] -3% | [6]; [8] 8%

Cc1cc(N(CCC#N)CCC#N)ccc1/C(Sc1ccccc1)=C(\NC(=O)/C=C/c1ccccc1)C(=O)Sc1ccccc1
inactive: [1]; [7] 28% | [1]; [8] 28% | [2]; [7] 21% | [2]; [8] 21% | [3]; [7] 25% | [3]; [8] 25% | [4]; [7] 17% | [4]; [8] 17% | [4]; at 50.0 µM 64.5% | [5]; [7] 21% | [5]; [8] 21% | [6]; [7] 24% | [6]; [8] 24%
active: [1]; at 50.0 µM 86.6% | [2]; at 50.0 µM 90% | [3]; at 50.0 µM 90.9% | [5]; at 50.0 µM 87.2% | [6]; at 50.0 µM 75.1%

O=C(O)c1ccc(CSc2ccc(Cl)cc2)cc1
active: [6]; at 50.0 µM 71.3%
inactive: [1]; [7] -4% | [1]; [8] 0% | [1]; at 50.0 µM 52% | [2]; [7] -2% | [2]; [8] 19% | [2]; at 50.0 µM 10.4% | [3]; [7] 11% | [3]; [8] 36% | [3]; at 50.0 µM 51.3% | [4]; [7] -7% | [4]; [8] -15% | [4]; at 50.0 µM 36.7% | [5]; [7] -6% | [5]; [8] 39% | [5]; at 50.0 µM 18.7% | [6]; [7] 0% | [6]; [8] 17%

CCOC(=O)N1C=C(C(=O)OC)C(c2ccccc2)C(C(=O)OC)=C1
inactive: [1]; [7] 4% | [1]; [8] 6% | [1]; at 50.0 µM -15.2% | [2]; [7] 0% | [2]; [8] 20% | [2]; at 50.0 µM -9.35% | [3]; [7] 5% | [3]; [8] 14% | [3]; at 50.0 µM -6.3% | [4]; [7] -5% | [4]; [8] 4% | [4]; at 50.0 µM 32.6% | [5]; [7] 8% | [5]; [8] 35% | [5]; at 50.0 µM -4.25% | [6]; [7] 2% | [6]; [8] 20% | [6]; at 50.0 µM 1.25%

O=C1OC(=O)c2ccc(S)c3cccc1c23
active: [1]; [8] 95% | [1]; at 50.0 µM 81.8% | [2]; [8] 85% | [3]; [8] 86% | [5]; [8] 90% | [5]; at 50.0 µM 88.8% | [6]; [8] 95% | [6]; at 50.0 µM 76%
inactive: [1]; [7] -35% | [2]; [7] -25% | [2]; at 50.0 µM 61.2% | [3]; [7] -53% | [3]; at 50.0 µM 38.6% | [4]; [7] -42% | [4]; [8] 68% | [4]; at 50.0 µM 36.7% | [5]; [7] -32% | [6]; [7] -80%

CC(=O)OCC1OC(SSc2ccccc2)C(OC(C)=O)C(OC(C)=O)C1OC(C)=O (stereo not given)
inactive: [1]; [7] -2% | [1]; [8] 13% | [1]; at 50.0 µM 59.4% | [2]; [7] -30% | [2]; [8] 69% | [2]; at 50.0 µM 44.6% | [3]; [7] 10% | [3]; [8] 7% | [3]; at 50.0 µM 58.1% | [4]; [7] -13% | [4]; [8] 5% | [4]; at 50.0 µM 45% | [5]; [7] -12% | [5]; [8] 8% | [5]; at 50.0 µM 8.5% | [6]; [7] -17% | [6]; at 50.0 µM 53.9%
active: [6]; [8] 73%

C/C(=N\NC(=S)Nc1ccc(C)cc1)c1nc2ncccc2[nH]1
active: [1]; [8] 84% | [1]; at 50.0 µM 73.8% | [2]; [8] 88% | [3]; [8] 84% | [4]; [8] 91% | [5]; [8] 97% | [5]; at 50.0 µM 71.5% | [6]; [8] 91%
inactive: [1]; [7] -9% | [2]; [7] -6% | [2]; at 50.0 µM 66.2% | [3]; [7] 0% | [3]; at 50.0 µM 66.3% | [4]; [7] -36% | [4]; at 50.0 µM 64.5% | [5]; [7] -21% | [6]; [7] 4% | [6]; at 50.0 µM 50.9%
